Compounds with a hit are over-represented: about 14% of the library has one in this group of screens.
Sm TGR inh: inhibitors of Schistosoma mansoni thioredoxin glutathione reductase. Q962Y6. purified TGR, DTNB reduction, TNB absorbance 405 nm. Potency, µM (highest dose often 114 µM), for inactives: at the highest dose activity change, negative = inhibition, actives largely listed as inhibitors. actives 3% (n = 360,000). AID 485364; note: potency is the fitted concentration of half-maximal effect; nearly all actives have a fitted effect of over 60% in size
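TGR 20 nM + NADPH 100 uM (dispensed conc.), cpd preinc 15 min RT; start with NADPH (500 uM addition) then DTNB (15 mM addition). Kinetic TNB absorbance, 405 nm filter. Four-parameter Hill fit across titration.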
FBPA Giardia inh: inhibitors of Giardia lamblia fructose-1,6-bisphosphate aldolase; A8B2U2; purified Giardia FBPA; Potency, µM (highest dose often 59.6 µM), inactives show at the top dose activity, negative = inhibition, most hits filed as inhibitors; actives 0.71% (n = 290,000); AID 2451; note: potency is the fitted concentration of half-maximal effect; nearly all actives have a fitted effect of over 55% in size
Target sequence (A8B2U2 whole entry, looked up): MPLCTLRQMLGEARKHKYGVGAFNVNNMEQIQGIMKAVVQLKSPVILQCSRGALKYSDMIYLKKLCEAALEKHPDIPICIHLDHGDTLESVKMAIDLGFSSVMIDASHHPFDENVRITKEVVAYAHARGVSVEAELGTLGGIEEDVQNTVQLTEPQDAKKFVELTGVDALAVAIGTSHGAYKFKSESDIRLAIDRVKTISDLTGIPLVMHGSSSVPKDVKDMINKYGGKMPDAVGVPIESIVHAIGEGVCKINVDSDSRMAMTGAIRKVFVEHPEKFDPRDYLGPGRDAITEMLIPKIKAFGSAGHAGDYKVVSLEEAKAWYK
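Giardia FBPA (40 nM reagent) was preincubated 10 min at RT with compound (up to 57.5 uM final), then substrate plus GAPDH/TPI/NAD/arsenate coupling system with diaphorase/resazurin was added; resorufin fluorescence (525/598 nm) was read after 20 min.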
Pf growth 48h: inhibits P. falciparum growth in the first generation, 48 h. P. falciparum luciferase growth in erythrocytes, 48 h. Potency, µM (top dose mostly 28.7 µM), for inactives: top-dose activity change, negative = inhibition, actives largely listed as inhibitors. actives 5.9% (n = 310,000). AID 504832; note: potency is the fitted concentration of half-maximal effect
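Firefly luciferase activity from engineered P. falciparum reports growth; inhibitors lower the luminescent signal. Cultures contained 2% hematocrit erythrocytes at 0.1% final parasitemia.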
HCMV inh: inhibitors of human cytomegalovirus | HFF cells, HCMV-luciferase reporter, 72 h; hits give low values | activity change, negative = inhibition, % at 57.5 µM | actives 4.5% (n = 410,000); in the data active = activity change below about -60%; inconclusive = no clear call, values can overlap the other calls; inactive = above about -39%
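Inhibition of viral replication was scored as loss of reporter luminescence in HFFs infected with HCMV-luciferase (MOI 1 PFU/cell) for 72 h; compounds tested at 2 doses, normalized to buffer and Salinomycin controls.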
Pf growth 96h: inhibits malaria parasite growth, 96 h; P. falciparum luciferase reporter growth, 96 h; Potency, µM (doses to about 28.7 µM), without a hit: top-dose activity change, negative = inhibition, actives largely listed as inhibitors; actives 6.9% (n = 320,000); AID 504834; note: potency is the fitted concentration of half-maximal effect
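Parasite growth measured via integrated firefly luciferase reporter in P. falciparum. Infected erythrocytes at 2% hematocrit, 0.05% parasitemia final were treated 96 hours at 37 C under 5% CO2, and luminescence was read.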
* = called active by the depositor; ? = inconclusive; · = no result given; [ ] = dose if it differs, or a comment. Unless noted, calls come from the whole dose curve; as a rule, active = well fitted curve in the direction sought with a large enough effect; inconclusive = small, poorly fitted or top-dose-only effect, or another doubt; inactive = no such curve, though single readings can be large; an effect the other way counts as inactive or inconclusive. % is set by controls: 0 for no effect and ±100 for the full control effect.

SMILES	Sm TGR inh	FBPA Giardia inh	Pf growth 48h	HCMV inh	Pf growth 96h
Cc1ccc(C)[n+](CC(=O)c2ccc(-c3ccccc3)cc2)c1	·	6%	9.3µM*	-30	-6%
Cc1cc(C)cc(NS(=O)(=O)c2cc(C(=O)NCc3ccccn3)ccc2Cl)c1	3%	-3%	12%	?	?
CC(=O)c1ccc(NC(=O)OCCN2CCN(Cc3ccccc3)CCC2=O)cc1	·	0%	·	·	·
CCN(CC)C(=O)CSc1nc2c(sc(=S)n2Cc2ccco2)c(=O)n1-c1ccccc1	?	8%	?	-27	7.4µM*
CCCCNC(=O)C(NC(=O)c1ccc(-c2ccccc2)cc1)C(=O)c1ccccc1 (centres undefined)	·	·	·	-81*	·
O=C(COC(=O)C1CC1)Nc1ccc2c(c1)OCO2	2%	-3%	-6%	-98*	61%
CC(NCC(O)COC1CCC(C(C)(C)C)CC1)c1ccccc1 (centres undefined)	-1%	4%	?	?	?
CCOC(=O)C1=C(C)NC(C)=C(C(=O)OC)[C@@H]1c1cccc([N+](=O)[O-])c1	·	2%[21.7 µM]	·	·	·
Cc1ccc([C@H]2N[C@]3(CCCN(Cc4ccc(Br)cc4)C3=O)[C@H]3C(=O)N(C)C(=O)[C@@H]23)cc1	·	·	·	22	·
CCCCN1C(=O)/C(=C/C=C2\Oc3ccccc3N2CC)SC1=S	-7%	-18%	-18%	-38	29%
CC(=O)N1CCN(C2=NC(=O)/C(=C/c3ccc(OS(=O)(=O)c4ccccc4)cc3)S2)CC1	-18%	-9%	?	-70*	?
Cc1ccc(OCC(=O)NNC(=S)NC(=O)C2CC2)c(C)c1	-1%	·	?	12	15µM*
CNC(=O)/C(=C\c1ccc2c(c1)OCO2)NC(=O)c1ccc(Br)cc1	4%	3%	-15%	-60*	17%
COc1ccc(N2CCN(S(=O)(=O)CCNC(=O)COc3ccccc3F)CC2)cc1	7%	·	·	-13	·
COc1cccc(CNC(=O)c2cccc(N3CCCS3(=O)=O)c2)c1	8%	·	·	-1	·
Cc1cc(C)c(OCC(=O)N(Cc2cccc(F)c2)Cc2ccco2)c(C)c1	-1%	·	·	-28	·
O=C(N1CCOCC1)N1CCC(n2nnc3cc(F)ccc32)CC1	-15%	-15%	-14%	56	10µM*
O=C(O)C1Cc2c([nH]c3ccccc23)C(c2ccc3c(c2)OCO3)N1 (centres undefined)	-27%	-5%	3%	-14	9.3µM*
O=C(NC(=S)Nc1ccccc1N1CCOCC1)c1ccc(Br)cc1	-40%	-2%	?	-66*	3%
Cc1c(NC(=O)COC(=O)c2ccc(O)cc2)c(=O)n(-c2ccccc2)n1C	-8%	·	8%	-13	88%
Cc1ccnc(NS(=O)(=O)c2ccc(NC(=O)CC(C)c3ccccc3)cc2)n1 (centres undefined)	1%	-6%	13%	?	42%
Cc1ccc2c(-c3csc(N)n3)c[nH]c2c1	?	-8%	?	·	?
CN(C)C(CNc1ncnc2sc3c(c12)CCCCC3)c1ccco1 (centres undefined)	?	0%	-14%	-68*	?
COc1ccc(-c2c(C#N)c(SCC(=O)Nc3cccc(Cl)c3)nc(C)c2C(=O)Nc2ccccc2)cc1OC	3%	·	·	17	·
COc1ccc(-n2nc(C(=O)NCc3ccco3)c3ccccc3c2=O)cc1	67%	0%	·	-20	3.3µM*
SMILES	Sm TGR inh	FBPA Giardia inh	Pf growth 48h	HCMV inh	Pf growth 96h
FC(F)(F)c1ccccc1-n1c(CN2CCCCC2)n[nH]c1=S	1%	-15%	51%	-20	10%
COc1ccc(NS(=O)(=O)c2cccc(NC(=O)c3ccc(S(=O)(=O)N4CCCCCC4)cc3)c2)cc1	1%	-3%	?	·	13µM*
COc1ccc(N2CCN(c3ncnc4scc(-c5ccc(F)cc5)c34)CC2)cc1	-15%	-2%	?	-40	12µM*
CC1(C)SC2C(NC(=O)C(N)c3ccccc3)C(=O)N2C1C(=O)O (centres undefined)	·	-11%	·	·	·
CC(=O)C1=C(O)C(=O)N(c2ccc(F)cc2)C1c1ccc(C)cc1 (centres undefined)	-17%	-15%	9%	-69*	?
COc1cc(C2c3cc4c(cc3CC3COC(=O)N32)OCO4)cc(OC)c1OC (centres undefined)	·	·	·	-88*	·
CCN(CC)CCCN1C=C2C(=O)C(C)(OC(=O)c3cccs3)C(=O)C=C2C=C1CCCC(=O)OC (centres undefined)	·	8%[12.9 µM]	·	·	·
CCCCSc1nc2ccc(Nc3nc(N4CCOCC4)nc(N4CCOCC4)n3)cc2s1	19%	-1%	?	?	?
COc1ccc(C2C=C(c3ccc(Cl)cc3)Nc3nc(NC(C)=O)nn32)cc1 (centres undefined)	?	-15%	?	·	-13%
Cc1ccc(S(=O)(=O)N(Cc2cccnc2)Cc2cc3ccccc3[nH]c2=O)cc1	-19%	-19%	?	-62*	-6%
COc1cccc(CN2CCN(Cc3ccon3)CC2CCO)c1 (centres undefined)	-25%	0%	16%	20	?
Cc1cccnc1NC(=O)C1CCN(S(=O)(=O)c2c(C)noc2/C=C/c2ccco2)CC1	-4%	1%	?	-29	?
COc1ccc2oc(C(=O)OC(C)C(=O)N3C(C)CCCC3C)c(C)c2c1 (centres undefined)	·	·	·	-29	·
O=C(NCCO)c1ccc(-c2nnc(Nc3ccc(OC(F)(F)Cl)cc3)c3ccccc23)cc1	4%	·	·	?	·
COc1ccc2[nH]cc(CCNc3nc(-c4cccnc4)nc4ccccc34)c2c1	·	-14%	·	·	·
CCCNc1nc(Nc2ccc(C)cc2)nc(N2CCCC2)n1	4%	3%	·	·	2.1µM*
CCOc1ccc(C2/C(=C(/O)c3ccc(S(=O)(=O)N4CCCCC4)cc3)C(=O)C(=O)N2CCCOC)cc1OC (centres undefined)	1%	2%	?	-5	3.7µM*
CCOC(=O)C1CCCN(C(=O)CCCn2nnnc2CN2CCC(C)CC2)C1 (centres undefined)	?	4%	6%	-14	?
COc1ccc(NC(=O)NNS(=O)(=O)c2ccc(Br)cc2)cc1	9%	7%	11%	-18	-13%
CCN(CC)c1ccc(/C=N/n2c(C)cc(C)cc2=O)cc1	-6%	-2%	7.4µM*	14	7%
COC(=O)c1cc2c(c3c4cc(OC)ccc4n(S(C)(=O)=O)c13)C(=O)N(C)C2	·	·	·	-20	·
CC(=O)N1CCc2cc(S(=O)(=O)NCCC(=O)NCCc3ccc(Cl)cc3)ccc21	2%	1%	?	-75*	3%
Cc1ccc2nc(-c3ccc(NC(=O)CCN4C(=O)c5ccccc5C4=O)cc3)sc2c1	-2%	-4%	218%	47	59%
Clc1ccccc1-c1nn2c(-c3ccncc3)nnc2s1	-23%	9%	10µM*	·	?
CC1CCCCN1CCNc1nc(=S)[nH]c2ccccc12 (centres undefined)	?	-1%	3%	94	2.3µM*
